Screens (PubChem)
ERp5 block = inhibitors of human ERp5 | Q15084 | 350,000 compounds, 0.05% hits | ERp5 insulin aggregation, absorbance 650 nm, 90 min | AID 651711 | inhibition, % at 9.99 µM;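 active = mean replicate inhibition above about 25%, with every replicate also reaching it, limit read from the data, passing the limit was not always enough; inconclusive = only one of those two criteria met; inactive = neither criterion met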
Target sequence (Q15084 whole entry, looked up): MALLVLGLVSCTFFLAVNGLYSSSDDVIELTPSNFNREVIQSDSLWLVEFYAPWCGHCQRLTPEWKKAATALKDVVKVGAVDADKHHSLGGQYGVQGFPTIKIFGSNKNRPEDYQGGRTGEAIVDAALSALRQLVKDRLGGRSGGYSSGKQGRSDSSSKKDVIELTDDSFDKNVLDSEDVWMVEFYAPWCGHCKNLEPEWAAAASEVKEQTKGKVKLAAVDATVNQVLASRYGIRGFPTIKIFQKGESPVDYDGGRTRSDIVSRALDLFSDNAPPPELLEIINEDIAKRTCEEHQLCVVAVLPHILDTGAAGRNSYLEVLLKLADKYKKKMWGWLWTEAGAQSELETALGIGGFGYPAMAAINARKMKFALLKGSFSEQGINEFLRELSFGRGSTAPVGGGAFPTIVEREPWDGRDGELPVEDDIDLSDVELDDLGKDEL
DENV2 CPE = DENV2-induced cell death inhibition; DENV2-infected cells, cytopathic effect rescue, plate reader; CPE inhibition, % at 9.99 µM; 350,000 compounds, 1.7% hits; AID 651640; in the data active = CPE inhibition above about 20%, passing the limit was not always enough; inconclusive = no clear call, values can overlap the other calls; tested in BHK-21 cells
Rtt109 Vps75 = inhibitors of Candida albicans Rtt109/Vps75 histone acetyltransferase | purified Rtt109/Vps75, ThioGlo CoA-SH fluorescence, 4 h | inhibition, % at 34.9 µM | 330,000 compounds, 0.16% hits;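 active = inhibition of at least 50% in every replicate; inconclusive = best replicate reaches 50% inhibition but some replicates fall short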
SIRT5 inh = blocks human SIRT5 desuccinylation of peptide; Q9NXA8; Purified SirT5, succinyl-peptide AMC, trypsin-coupled fluorescence; inhibition, % at 15 µM; 330,000 compounds, 1.1% hits; in the data active = inhibition above about 15%; inconclusive = no clear call, values can overlap the other calls
PDI turbidity = inhibitors of human protein disulfide isomerase. P07237. PDI insulin aggregation turbidity, A650, 90 min. inhibition, % at 10 µM. 350,000 compounds, 0.052% hits;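 active = mean inhibition across replicates of 30% or more, whatever share of single replicates reach that level; inconclusive = mean inhibition below 30% while every single replicate reaches 30%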
Hits are given with their value; . = inactive; ? = inconclusive; / = no result given; ! = repeats disagree. The list is not random: actives were taken first. Their share in the collection is about 2.3%.

SMILES | ERp5 block | DENV2 CPE | Rtt109 Vps75 | SIRT5 inh | PDI turbidity
CCC(=O)N1Cc2cc(C(=O)N(C)C)nc(-c3cccc(-c4cncnc4)c3)c2[C@H]1CCO | . | . | / | . | /
COc1ccccc1N1CCN(C2CCCN(Cc3c(F)cccc3F)C2)CC1 (stereo not given) | . | . | . | . | .
COc1cccc(NC(=O)N2CC3(C2)[C@@H](c2ccccc2)[C@@H](CO)N3C(=O)C2CCCC2)c1 | . | . | / | . | /
CC(=O)c1ccc(-c2ccc(/C=C(/Sc3n[nH]c(C)n3)C(=O)O)o2)cc1 | . | . | . | . | .
Cc1ccc([C@@H]2[C@@H]3C(=O)N(C)C(=O)[C@@H]3[C@]3(C)C(=O)N(Cc4ccccc4)CC(=O)N23)o1 | . | . | . | . | .
CCCN(C)C[C@H]1Oc2cc(C#CCOC)ccc2S(=O)(=O)N([C@@H](C)CO)C[C@H]1C | . | ? | / | . | /
O=S(=O)(O)c1cc(O)c2cc(Nc3ccccc3)ccc2c1 | . | . | . | / | .
CC(C)CC(NC(=O)OC(C)(C)C)c1cn([C@@H](CCCCNC(=O)OC(C)(C)C)C(=O)N2CCN(C(=O)OC(C)(C)C)CC2)nn1 (stereo not given in full) | / | / | . | / | .
C[C@@H]1CCCCO[C@H](CN(C)S(=O)(=O)c2ccc(F)cc2)[C@@H](C)CN([C@H](C)CO)C(=O)c2cc(NC(=O)Nc3cccc4ccccc34)ccc2O1 | . | 26.2 | / | . | /
C[C@@H]1CN([C@@H](C)CO)S(=O)(=O)c2ccc(Br)cc2O[C@@H]1CN(C)S(=O)(=O)c1cn(C)cn1 | . | 24! | / | . | .
CCc1cc2c(=O)[nH]c(COC)nc2s1 | . | 46 | . | . | .
Cc1ccccc1C(=O)NCCCNC(=O)c1ccco1 | . | . | . | . | .
CC(C)(O)C#Cc1ccc([C@H]2[C@H](CO)N3CCCCN(C(=O)c4ccc(F)cc4)C[C@@H]23)cc1 | . | 21.2 | / | . | /
CCCCCCCCCCCCN1[C@@H](CC(=O)O)c2cc(C(F)(F)F)ccc2S1(=O)=O | . | ? | ? | / | .
CCCNC(=O)OC1CC2CC1[C@H]1CCCCN1C2=O (stereo not given in full) | . | 29 | / | . | /
CCCc1cn(CC[C@H]2CC[C@H](NC(=O)C3CCCCC3)[C@@H](CO)O2)nn1 | . | . | / | . | /
O=C(/C=C/c1ccc(Cl)cc1)NCc1ccncc1 | / | / | 53 | / | .
COC(=O)c1ccc(-c2noc(CN3CCCC(CNC(C)=O)C3)n2)cc1 (stereo not given) | . | . | . | 35 | .
Cc1ccc(S(=O)(=O)N(C)C[C@@H]2OCCCC[C@@H](C)Oc3ccc(NS(=O)(=O)c4ccccc4)cc3C(=O)N([C@@H](C)CO)C[C@H]2C)cc1 | . | . | / | 19 | /
Cc1c(C(=O)Nc2ccc(S(=O)(=O)N(C)C3CCN(C)CC3)cc2)oc2c(Cl)cccc12 | . | . | 66 | . | .
CO[C@H]1CN(C)C(=O)c2ccc(NC(=O)NC(C)C)cc2OC[C@H](C)NC[C@@H]1C | . | 30 | / | . | /
C[C@@H]1CCCCO[C@@H](CN(C)Cc2ccc(C(=O)O)cc2)[C@H](C)CN([C@H](C)CO)C(=O)c2cc(NC(=O)CCCN(C)C)ccc2O1 | . | . | / | . | /
COc1cccc(C#Cc2ccc3c(c2)[C@@H]2[C@@H](CCN2C(=O)CC2CC2)[C@H](CO)N3)c1 | . | . | / | . | /
CC(C)c1cc(-c2cc(C(=O)NCc3ccccc3)on2)nc(NCC2CC2)n1 | . | . | . | . | .
O=C(C[C@H]1CC[C@H](NC(=O)Nc2ccc3c(c2)OCO3)[C@@H](CO)O1)NCc1ccc2c(c1)OCO2 | . | . | / | / | /
SMILES | ERp5 block | DENV2 CPE | Rtt109 Vps75 | SIRT5 inh | PDI turbidity
CC(C)C1C(=O)N(Cc2cn(CCC3OCCO3)nn2)CCS(=O)(=O)N1Cc1ccc(-c2ccc(Cl)c(Cl)c2)cc1 (stereo not given) | . | 24.7 | / | . | .
CCCc1cn(CC[C@@H]2CC[C@@H](NC(=O)Cc3cccnc3)[C@@H](CO)O2)nn1 | . | / | / | . | /
O=C1CCc2cc(S(=O)(=O)NCCc3ccc(Cl)cc3)cc3c2N1CC3 | . | 97 | . | . | .
C/C=C/c1ccc2c(c1)O[C@H](CN(C)S(=O)(=O)c1ccc(C)cc1)[C@H](C)CN([C@H](C)CO)S2(=O)=O | . | 20 | / | . | /
CCCNC(=O)N1[C@@H](CO)[C@@H](c2ccc(C3=CCCC3)cc2)[C@@H]1CNC(=O)CC | / | . | / | / | /
CN(C)CC(=O)Nc1ccc2c(c1)[C@H]1C[C@@H](CC(=O)NCc3cccc(F)c3)O[C@H](CO)[C@H]1O2 | . | . | / | . | /
C[C@@H]1CN([C@H](C)CO)C(=O)c2cc(NS(=O)(=O)c3ccc(Cl)cc3)ccc2O[C@@H](C)CCCCO[C@H]1CN(C)S(=O)(=O)c1ccccc1 | . | . | / | 19 | /
COC(=O)C[C@H]1C[C@H]2c3cc(NC(=O)Cc4ccncc4)ccc3O[C@H]2[C@H](CO)O1 | 61 | . | / | . | /
O=C(NCC[C@H]1CC[C@@H](NC(=O)C2CCCCC2)[C@@H](CO)O1)c1cc(Cl)cc(Cl)c1 | . | . | / | . | /
COCCNc1nc(NCc2cnc(C)cn2)c2sccc2n1 | . | . | / | 17 | .
COc1ccc(NC(=O)N(C)C[C@@H]2Oc3ccc(NS(=O)(=O)c4c(C)noc4C)cc3C(=O)N([C@H](C)CO)C[C@@H]2C)cc1 | . | 89.7 | / | . | /
C[C@@H]1CN([C@@H](C)CO)C(=O)c2cc(C3=CCCC3)cnc2O[C@H]1CN(C)S(C)(=O)=O | . | . | / | . | /
Cc1ccc(S(=O)(=O)N(C)C[C@H]2Oc3ccc(NC(=O)Cn4cnnn4)cc3CC(=O)N([C@H](C)CO)C[C@@H]2C)cc1 | . | . | / | . | /
CN1C(=O)c2cc(NC(=O)c3ccc4c(c3)OCO4)ccc2OC[C@H]2O[C@H](CC(=O)O)CC[C@@H]21 | . | ? | / | . | /
CN(C)C(=O)[C@@H]1[C@@H](CO)[C@@H]2Cn3c(ccc(-c4cncnc4)c3=O)[C@@H]2N1Cc1cc(F)ccc1F | . | . | / | . | /
C[C@@H]1CCCCO[C@@H](CN(C)C(=O)Nc2cccc3ccccc23)[C@@H](C)CN([C@@H](C)CO)C(=O)c2cc(NC(=O)Nc3ccc(C(F)(F)F)cc3)ccc2O1 | . | 26.5 | / | . | /
Cc1cccc(CSCC(=O)NCc2ccc(S(N)(=O)=O)cc2)c1 | . | . | . | 15 | .
O=S(=O)(O)c1ccc(O)c2cc(Nc3ccccc3)ccc12 | . | . | . | 63 | .
COCC(=O)N[C@H]1CC[C@H](CC(=O)NCc2ccccc2OC)O[C@H]1CO | . | . | / | . | /
COc1ncc(C2=CC(=O)CC(C)(C)C2)cn1 | . | 30.8 | . | / | .
Cc1ccccc1CNC(=O)Cn1ccc2cc(S(=O)(=O)N3CCCCCC3)ccc21 | . | ? | . | 19 | .
COC(=O)c1cc(S(=O)(=O)N2CCOCC2)c(Cl)cc1N1CCOCC1 | / | / | . | / | .
O=C(C[C@H]1CC[C@@H]2[C@H](COC[C@H](O)CN2CC2CCCCC2)O1)NCC1CC1 | . | 29 | / | . | /
Cc1ccccc1S(=O)(=O)N1[C@@H](c2ccc(Br)cc2)C(C(=O)O)=CC[C@H]1c1ccc(Cl)cc1 | . | . | . | . | .
CCC(C)[C@H]1CNCCN1CCc1cc(C(F)(F)F)cc(C(F)(F)F)c1 (stereo not given in full) | . | 44 | . | / | .
